# KCNH2 3.1 inh: blocks the human KCNH2 3.1 channel isoform. U2OS KCNH2 3.1, thallium flux FluxOr; active compounds read low. activity change, % (tested at about 1.8 µM). hit rate 0.95% among 340,000. AID 720553;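 active = maximum activity change below -70%; inconclusive = maximum activity change from -70% to -50%; inactive = maximum activity change above -50%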;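 note: thallium influx rate constant from kinetic fluorescence after stimulation buffer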
#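 Kinetic fluorescence (2 min after stimulation buffer) measures Tl+ influx through KCNH2 3.1 expressed by viral transduction in U2OS cells; the rate constant is normalized against DMSO controls serving as positive and negative references.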
# RXFP1 ag: RXFP1 (human) receptor agonism; AID 2676; HEK293T-RXFP1 cAMP TR-FRET, 30 min; response scale: percent of porcine relaxin response, buffer zero; hit rate 0.3% among 370,000; Potency, µM (titrated, usually from 57.5 µM), inactives show at the highest dose activation, most hits filed as activators; Q9HBX9; active = well fitted activation curve with a large enough effect; inconclusive = small, poorly fitted or top-dose-only effect; note: potency is the fitted concentration of half-maximal effect; nearly all actives have a fitted effect of over 60% in size
# Target sequence (Q9HBX9 whole entry, looked up): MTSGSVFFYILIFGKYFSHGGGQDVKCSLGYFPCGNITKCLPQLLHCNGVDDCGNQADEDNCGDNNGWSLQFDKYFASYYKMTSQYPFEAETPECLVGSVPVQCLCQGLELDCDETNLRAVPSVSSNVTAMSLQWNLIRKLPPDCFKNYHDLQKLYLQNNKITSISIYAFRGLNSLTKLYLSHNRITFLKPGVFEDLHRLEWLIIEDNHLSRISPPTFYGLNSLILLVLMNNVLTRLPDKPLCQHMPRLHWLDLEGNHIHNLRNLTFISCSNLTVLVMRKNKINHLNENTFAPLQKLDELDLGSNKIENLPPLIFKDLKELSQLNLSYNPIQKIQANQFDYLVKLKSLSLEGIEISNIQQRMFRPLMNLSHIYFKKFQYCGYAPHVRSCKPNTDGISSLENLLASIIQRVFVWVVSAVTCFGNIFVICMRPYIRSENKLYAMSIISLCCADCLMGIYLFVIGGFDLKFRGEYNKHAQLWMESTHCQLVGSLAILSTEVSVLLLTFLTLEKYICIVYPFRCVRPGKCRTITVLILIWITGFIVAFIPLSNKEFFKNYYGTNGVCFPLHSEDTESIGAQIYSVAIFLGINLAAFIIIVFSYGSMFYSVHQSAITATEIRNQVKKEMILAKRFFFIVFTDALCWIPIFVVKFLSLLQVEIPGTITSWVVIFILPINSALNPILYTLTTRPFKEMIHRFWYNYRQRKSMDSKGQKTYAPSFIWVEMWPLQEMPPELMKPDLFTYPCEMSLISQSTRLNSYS
#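 HEK293 cells stably expressing RXFP1, treated 30 min at 37C with compounds plus PDE4 inhibitor Ro 20174; cAMP measured by HTRF TR-FRET. Normalized to buffer and 29 nM porcine relaxin; EC50 by Hill fit.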
# KCNH2 WT inh: KCNH2 (human, wildtype) channel inhibition | U2OS, BacMam KCNH2, thallium flux FluxOr; active compounds read low | activity change, % at 1.84 µM | hit rate 0.37% among 340,000 | AID 720551 | Q12809;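 active = maximum activity change below -70%; inconclusive = maximum activity change between -70% and -50%; inactive = maximum activity change above -50%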
#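 U2OS cells were transduced with wild-type KCNH2 virus (2.03 x 10^8 / mL) for 4 h at room temperature, then cultured overnight at 37 C. Thallium flux was read with FluxOr dye. Rate constants were normalized to DMSO controls.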
# pAkt inh: Akt phosphorylation inhibition. Neuro2A IGF-stimulated pAkt S473 HTRF, 20 min; active compounds read low. AID 651550. activity change, % for hits at 50 µM. hit rate 0.32% among 360,000; in the data active = activity change below about -80%; inconclusive = mostly about -51% to -80%
#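 Neuro2A cells (4,500/well, DMEM with 0.5% FBS) were treated with compound at a single 50 µM final concentration, stimulated with 6 nM IGF for 20 min at 37 °C, and lysed. Phospho-Akt Ser473 was read by HTRF as 665/615 ratio ×10^4.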
# RXFP1 antag: blocks the human relaxin receptor RXFP1. hit rate 0.59% among 350,000. Q9HBX9. activity change, negative = inhibition, % at 57.5 µM. HEK293-RXFP1, relaxin-stimulated cAMP HTRF, 30 min; active compounds read low;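 active = activity change of -60% or lower, but not beyond a set lower limit; inconclusive = change between -60% and -40%, or beyond the set limit; inactive = change above -40%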
# The depositor's hits bear a star; i = inactive; ? = inconclusive; · = no result shown. Compounds with a hit are over-represented: about 1.7% of the library has one in this group of screens. % is set by controls: 0 for no effect and ±100 for the full control effect.
SMILES,KCNH2 3.1 inh,RXFP1 ag,KCNH2 WT inh,pAkt inh,RXFP1 antag
CC(=O)Nc1ccc(S(=O)(=O)NCCOc2ccc(Cl)cc2C)cc1,-190.4*,-2.7%,-120.2*,i,-14.4
Cc1nc(C)c(-c2ccc(SCc3cccc(F)c3)nn2)s1,-93.9*,4.9%,-0.4,i,1.2
N#Cc1cc([N+](=O)[O-])ccc1Oc1cccc(/C=N/NC(=O)c2cccc(Cl)c2)c1,?,2.6%,-77.0*,i,-10.1
N#CNC(=Nc1ccccc1)SCc1ccc(C(=O)O)cc1,-12.8,10.3%,3.5,i,12.2
c1ccc(OCc2nnnn2-c2ccccc2)cc1,-6.9,-2.3%,17.0,i,-0.6
CC1CC(c2ccccc2)=Nc2ccccc2N1 (stereo not drawn),14.2,0.0%,1.4,i,-14.6
CN1CCc2c1nc1ccccc1c2NC(=O)CN1CCCC1,7.7,0.4%,10.6,i,-13.7
Nc1c(C(=O)NCc2ccccc2)sc2nc(N3CCOCC3)c3c(c12)CCCC3,-71.9*,14.7%,4.0,i,30.5
O=C(NC1CC2CCCC(C1)N2Cc1ccccc1)c1ccc([N+](=O)[O-])cc1 (stereo not drawn),-80.2*,2.6%,-14.6,i,2.5
CCN(CC(=O)Nc1ccc(OC)cc1)C(=O)Cc1cccs1,-151.5*,0.2%,0.0,i,-4.1
Cc1cc(C)nc(/N=C(\N)Nc2ccc(-c3ccccc3)cc2)n1,-79.8*,0.0%,31.6,i,-15.7
Cc1cc(NC(=O)CCC(=O)N(Cc2ccco2)C(C(=O)NCC2CCCO2)c2ccncc2)no1 (stereo not drawn),-11.1,-2.4%,-1.7,i,-22.0
O=C(N/N=C/c1cc(Cl)c(O)c(Cl)c1)c1cc2c(ccc3ccccc32)o1,-5.0,0.1%,1.9,i,-81.3*
CC(C)CS(=O)(=O)c1oc(-c2ccc(F)cc2)nc1S(=O)(=O)c1ccccc1,·,3.9%,·,·,-81.8*
S=C(NCc1ccccc1)N1CCN(c2ccccc2)CC1,-73.6*,-1.0%,-0.1,i,-0.8
O=[N+]([O-])c1ccccc1NC1CCN(Cc2ccccc2)CC1,?,-0.6%,19.8,i,-11.6
O=C(c1ccc(F)cc1F)C1CCN(c2ccc([N+](=O)[O-])cn2)CC1,-7.3,2.2%,-30.0,i,-35.0
Cc1ccc2c(c1)nnn2C1CCN(C(=O)NCc2ccccc2)CC1,-4.7,-1.6%,0.4,i,?
Cc1ccc(C(=O)OCC(=O)NC2CCCCC2)o1,-2.9,-0.9%,10.8,i,4.0
O=C(CCN1CCN(CCO)CC1)Nc1ccccc1,6.3,-3.7%,7.4,i,-6.9
CCN(CC)S(=O)(=O)c1ccc(OC)c(NS(=O)(=O)Cc2ccccc2)c1,-4.2,4.3%,13.2,i,-2.5
CN(C)S(=O)(=O)c1cccc(NC(=O)COC(=O)CCC(=O)c2cccs2)c1,0.0,-1.7%,8.3,i,-7.1
COc1ccc(-c2sc3ccc(N4CCOCC4)cc3c2-c2ccc(OC)c(F)c2)cc1,-86.6*,5.8%,-12.6,i,·
COc1cc(C(=O)NC(C)c2ccc(S(N)(=O)=O)cc2)ccc1OCC(=O)N1CCOCC1 (stereo not drawn),10.2,-1.0%,3.3,i,-7.3
CC1C(=O)N(Cc2ccc([N+](=O)[O-])cc2)c2ccccc2N1C(=O)c1c(F)cccc1F (stereo not drawn),-1.5,0.8%,-79.4*,i,1.3
SMILES,KCNH2 3.1 inh,RXFP1 ag,KCNH2 WT inh,pAkt inh,RXFP1 antag
CC12CCCCC1c1ccccc1C(=NCC(=O)O)N2 (stereo not drawn),-10.5,0.6%,-16.4,·,-4.7
O=C(CCCn1c(=S)[nH]c2ccsc2c1=O)NCCc1ccccc1,16.7,6.6%,7.2,·,-94.3*
COc1ccc(C(=O)NC2CC2)cc1OC1CCN(Cc2cc(C)cc(C)c2)CC1,·,-0.8%,-9.2,i,-26.4
COc1ccc(C(N)c2csc(NC(=O)Nc3ccccc3C(C)(C)C)n2)cc1 (stereo not drawn),·,·,·,i,·
Cc1cccc2cc(C#N)c(SCC(=O)NCc3cccs3)nc12,-0.4,12.6µM*,-7.4,i,1.4
Cc1cc(NC(=O)CCN2CCN(C/C=C/c3ccccc3)CC2)ccc1Br,-107.8*,-0.6%,-24.9,i,?
Cc1oc2c(CN3CCCC3)c(O)ccc2c(=O)c1Oc1ccccc1Br,-7.2,7.4%,-9.5,-85.0%*,7.5
O=C(Nc1cccc(S(=O)(=O)N2CCOCC2)c1)c1ccco1,-6.4,-1.1%,3.6,i,-10.3
CCC1C(=O)CC(c2ccco2)NC1c1ccco1 (stereo not drawn),-6.1,0.4%,-9.5,i,1.8
CCOCCCNC(=O)c1ccc(OC)c(OC2CCN(C(C)C)CC2)c1,4.3,-1.6%,-12.9,i,6.1
CCN(CC)c1ccc(NC(=O)Nc2cccc3ccccc23)cc1,6.9,-2.4%,-3.6,i,-22.0
COc1ccc(CN2C(=O)c3cccnc3C2=O)cc1S(=O)(=O)N1CCOc2ccc(Cl)cc21,-10.2,12.4%,2.3,i,10.8
COc1ccc(OC)c(/C=N/NC(=O)CNC(=O)c2cccc3ccccc23)c1,7.7,0.9%,-0.5,i,-2.9
Cc1ncc(CO)c2c1Oc1nc(-c3ccccc3)nc(SCC(=O)N(C)c3ccccc3)c1C2,·,0.0%,·,·,·
CC(=O)Nc1cccc(-c2csc(Nc3ccc(C)cn3)n2)c1,11.2,-0.6%,-3.7,i,-60.3*
O=C(Cn1cc([N+](=O)[O-])cn1)N1N=C(C(F)F)CC1(O)C(F)F (stereo not drawn),5.9,1.3%,0.5,i,7.7
CCNC(=O)CSc1nnc(C2CC2)n1-c1ccccc1,14.7,-0.6%,-6.0,i,3.1
CC(Sc1nnc(-c2ccccc2F)n1C)C(=O)Nc1ccc(N2CCOCC2)cc1 (stereo not drawn),-5.3,·,11.4,i,-3.6
CC(C)(C)n1nnnc1CN1CCN(C2CCCC2)CC1,8.0,-1.0%,6.7,-102.6%*,4.0
O=C(Nc1ccccc1C(=O)O)c1cc(S(=O)(=O)N2CCCCCC2)ccc1Cl,-7.3,-4.1%,-13.5,i,?
CCC(=O)Nc1ccc(C(=O)CSc2nnc(-c3ccc(NS(=O)(=O)CC)cc3)o2)cc1OC,8.0,1.4%,-91.9*,i,-8.0
CN(C)c1ccc(C(CNC(=O)COc2ccc(Cl)cc2)N2CCOCC2)cc1 (stereo not drawn),·,8.1%,·,·,-8.7
Cc1ccc(C(=O)NCC(c2ccco2)N2CCCCC2)s1 (stereo not drawn),-70.7*,-0.3%,15.1,i,-13.2
CCN(CC(=O)NCc1cccs1)C(=O)c1cccc(S(=O)(=O)NC)c1,-2.8,-0.1%,0.1,i,3.4
CC1(C)Cc2c(sc(NC(=O)C(=O)N3CCCC3)c2C(N)=O)CO1,-10.7,0.1%,8.0,i,25.5
Cn1cc(C(=O)Nc2cccc(F)c2)cn1,0.5,-0.4%,1.8,-121.8%*,-9.3
CCN(CC)c1ccc(N2C(=O)/C(=C/c3cccs3)SC2=S)cc1,-8.8,0.8%,-0.2,-102.8%*,-6.0
